Experiment [1] in a line: TOX21_p53_BLA_p2_viability: Viability Assessment in the Tox21 HCT-116 p53 Agonism Beta-lactamase Assay, Phase 2 (AID 2283591).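 Further: compound exposure lasted 16 h at 37 °C; actives lower the ATP signal meaning cytotoxicity.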 In a few lines: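 HCT-116 p53-bla cells (4000/well) rested 5 h at 37C, then received compounds in DMSO (217-fold dilution) for 16 h at 37C, 5% CO2. After the CCF4 read, CellTiter-Glo was added; ATP luminescence was read after 30 min at room temperature.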

Experiment [2] can be described thus: TOX21_p53_BLA_p3_viability: Viability Assessment in the Tox21 HCT-116 p53 Agonism Beta-lactamase Assay, Phase 3 (AID 2283593).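 Further: cells exposed to compound for 16 h before reading.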 In a few lines:
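HCT-116 cells (4000/well) rested 5 h at 37C, then got DMSO compounds by pin tool (217-fold dilution) for 16 h at 37C, 5% CO2. After the bla read, CellTiter-Glo was added and luminescence read at 30 min, room temperature.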

Experiment [3] in a line: TOX21_p53_BLA_p4_viability: Viability Assessment in the Tox21 HCT-116 p53 Agonism Beta-lactamase Assay, Phase 4 (AID 2283597).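 Further: hits lower the luminescence signal meaning cytotoxicity.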 In a few lines:
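Readout: ATP luminescence (CellTiter-Glo), measured 30 min after reagent addition at RT. The reagent followed a 2 h CCF4-AM incubation, and the cells had been exposed to compound for 16 h at 37C.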

In experiment [4] the target is Cellular tumor antigen p53 (Homo sapiens) (UniProt P04637). As to the kind of experiment: TOX21_p53_BLA_p5_ratio: Tox21 HCT-116 p53 Agonism Beta-lactamase Assay, Ratio, Phase 5 (AID 2283599). The method in brief: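 HCT-116 cells carrying a p53-inducible beta-lactamase reporter were seeded at 4000 cells/well and dosed after 5 h with compound in DMSO (217-fold dilution). After 16 h at 37C, CCF4-AM substrate was added for 2 h, and the 460/530 nm emission ratio was scored as gain-of-signal versus DMSO.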
Cellular tumor antigen p53 (Homo sapiens), sequence (P04637 whole entry, looked up): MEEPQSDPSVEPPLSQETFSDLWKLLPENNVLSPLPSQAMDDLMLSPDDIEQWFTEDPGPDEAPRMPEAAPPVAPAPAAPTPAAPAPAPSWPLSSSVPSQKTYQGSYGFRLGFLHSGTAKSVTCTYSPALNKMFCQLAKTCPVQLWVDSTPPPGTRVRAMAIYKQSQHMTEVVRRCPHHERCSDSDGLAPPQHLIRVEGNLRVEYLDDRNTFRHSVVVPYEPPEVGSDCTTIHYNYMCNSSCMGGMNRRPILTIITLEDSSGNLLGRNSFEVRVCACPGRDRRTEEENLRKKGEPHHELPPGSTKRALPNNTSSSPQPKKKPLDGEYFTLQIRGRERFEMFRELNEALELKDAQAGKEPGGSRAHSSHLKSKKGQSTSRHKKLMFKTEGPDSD

For experiment [5] the target is unchanged. The experiment can be described thus: TOX21_p53_BLA_p4_ratio: Tox21 HCT-116 p53 Agonism Beta-lactamase Assay, Ratio, Phase 4 (AID 2283601). In a few lines: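 HCT116 cells carrying an inducible beta-lactamase reporter were plated at 4000 cells/well, rested 5 h, then exposed to compounds in DMSO (217-fold dilution) for 16 h at 37C. CCF4-AM substrate was loaded 2 h at room temperature; 460/530 nm emission ratio scored gain-of-signal versus DMSO.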

Experiment [6] can be described thus: TOX21_p53_BLA_p5_viability: Viability Assessment in the Tox21 HCT-116 p53 Agonism Beta-lactamase Assay, Phase 5 (AID 2283600). The method in brief: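 Workflow: seed 4000 cells per well, wait 5 h, add compounds (DMSO, 217-fold dilution), incubate 16 h, load CCF4-AM 2 h, add CellTiter-Glo, read luminescence after 30 min.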

Molecules are shown by their SMILES. Results filed as inconclusive are left out. The source made the active and inactive calls. How the source made its calls: active means hit-call score of the fitted dose curve at least 0.9, where 1 is the maximum; inconclusive means response in the unintended direction; inactive means score below 0.9.

With `Oc1cccc2cc3cccc(O)c3c(O)c12`, the molecule was classed as inactive in experiment [1], in experiment [2], in experiment [3], in experiment [4] and in experiment [5].

For `CN(C)c1cc(NC(=O)CNC(C)(C)C)c(O)c2c1C[C@H]1C[C@H]3[C@H](N(C)C)C(=O)C(C(N)=O)=C(O)[C@@]3(O)C(=O)C1=C2O`, the outcome in experiment [1], in experiment [2], in experiment [3] and in experiment [6] was inactive.

Regarding `c1ccc(CC2=NCCN2)cc1`, the molecule was called inactive in experiment [1], in experiment [2], in experiment [3] and in experiment [4].

In the case of `CC(=O)SC[C@@H](Cc1ccccc1)C(=O)NCC(=O)OCc1ccccc1`, the outcome in experiment [1], in experiment [2], in experiment [3], in experiment [6] and in experiment [5] was inactive.

For `Cc1ccc(Cl)cc1N`, the molecule was called inactive in experiment [1], in experiment [2], in experiment [3], in experiment [4] and in experiment [5].

For the molecule `CCOC(=O)OCC/C(SC(=O)OCC)=C(\C)N(C=O)Cc1cnc(C)nc1N`, the outcome in experiment [1], in experiment [2], in experiment [3] and in experiment [6] was inactive.

In the case of `OCCN(CCO)CCN(CCO)CCO`, the call in experiment [1], in experiment [2], in experiment [3], in experiment [4] and in experiment [6] was inactive.

`COC(C)(OC)OC`: the molecule was classed as inactive in experiment [1], in experiment [2], in experiment [3], in experiment [4] and in experiment [5].

Regarding `CN(C)CCOC(c1ccccc1)c1ccccc1` (tested in a mixture with another compound), the call in experiment [1], in experiment [2], in experiment [3] and in experiment [6] was inactive.

Take `C=CCCC`: the outcome in experiment [1], in experiment [2], in experiment [3], in experiment [4] and in experiment [6] was inactive.

On to `CC(C)C(O)(c1ccc(OC(F)(F)F)cc1)c1cncnc1` (centres undefined), for which the call in experiment [1], in experiment [2], in experiment [3], in experiment [4], in experiment [6] and in experiment [5] was inactive.

On to `O=c1[nH][nH]c(=O)c2cc([N+](=O)[O-])ccc12`, for which the molecule was classed as inactive in experiment [1], in experiment [2], in experiment [3] and in experiment [6].

Regarding `COCCCOc1cc(C[C@@H](C[C@H](N)[C@@H](O)C[C@H](C(=O)NCC(C)(C)C(N)=O)C(C)C)C(C)C)ccc1OC`, the call in experiment [1], in experiment [2], in experiment [3], in experiment [4] and in experiment [6] was inactive.

For `COC(=O)c1ccccc1C(=O)c1ccc(OCCN2CCCCC2)cc1`, the molecule was classed as inactive in experiment [1], in experiment [2], in experiment [3], in experiment [6] and in experiment [5].

Consider `On1nnc2ccccc21`, for which the call in experiment [1], in experiment [2], in experiment [3], in experiment [4], in experiment [6] and in experiment [5] was inactive.

`c1cc(CN2CCCCC2)cc(OCCCNc2nc3ccccc3s2)c1`: the result in experiment [1], in experiment [2], in experiment [3] and in experiment [6] was inactive.

Turning to `CCN1CCOCC1`, the outcome in experiment [1], in experiment [2], in experiment [3], in experiment [4] and in experiment [6] was inactive.

As for `Cc1ccc(C(=O)O)cc1`, the outcome in experiment [1], in experiment [2], in experiment [3], in experiment [4] and in experiment [6] was inactive.

Consider `CCCC(=O)O[C@]1(C(=O)COC(=O)CC)[C@@H](C)C[C@H]2[C@@H]3CCC4=CC(=O)C=C[C@]4(C)[C@@]3(F)[C@@H](O)C[C@@]21C`, for which the outcome in experiment [1], in experiment [2], in experiment [3] and in experiment [6] was inactive.

For `CC(C(O)c1ccc(O)cc1)N1CCC(Cc2ccccc2)CC1` (centres undefined), the molecule was classed as inactive in experiment [1], in experiment [2], in experiment [3] and in experiment [4].

In the case of `O=[N+]([O-])c1ccc(F)cc1F`, the outcome in experiment [1], in experiment [2], in experiment [3], in experiment [4] and in experiment [6] was inactive.

Turning to `Cc1ccc(C2(O)CCN(CCCC(=O)c3ccc(F)cc3)CC2)cc1`, the call in experiment [1], in experiment [2], in experiment [3], in experiment [4], in experiment [6] and in experiment [5] was inactive.

For `CCCCCCCCCCCCCCCCCCOCCO`, the call in experiment [1], in experiment [2], in experiment [3], in experiment [4] and in experiment [6] was inactive.

Regarding `C[C@H]1O[C@@H](O[C@H]2CC[C@@]3(C)[C@H](CC[C@@H]4[C@@H]3C[C@@H](O)[C@]3(C)[C@@H](C5=CC(=O)OC5)CC[C@]43O)C2)C[C@H](O)[C@@H]1O[C@H]1C[C@H](O)[C@H](O[C@H]2C[C@H](O)[C@H](O[C@@H]3O[C@H](CO)[C@@H](O)[C@H](O)[C@H]3O)[C@@H](C)O2)[C@@H](C)O1`, the concentration at half-maximal activity (AC50) was 284 nM (active) in experiment [1], 296 nM (active) in experiment [2], 337 nM (active) in experiment [3] and 353 nM (active) in experiment [6].

For the molecule `O=c1[nH]c2ccccc2n1CCCN1CCN(C(c2ccccc2)c2ccccc2)CC1`, the molecule was called inactive in experiment [1], in experiment [2] and in experiment [6]. Also, the AC50 in experiment [3] was 31300 nM (active).

With `O=c1[nH]ncc2ccccc12`, the molecule was called inactive in experiment [1], in experiment [2], in experiment [3], in experiment [4] and in experiment [5].

Turning to `Cc1ccccc1CNc1ncnc2c1ncn2[C@@H]1O[C@H](CO)[C@@H](O)[C@H]1O`, the molecule was classed as inactive in experiment [1], in experiment [2], in experiment [3], in experiment [4], in experiment [6] and in experiment [5].

As for `CC(C)CCOC(=O)c1ccc(N(C)C)cc1`, the molecule was classed as inactive in experiment [1], in experiment [2], in experiment [3], in experiment [4], in experiment [6] and in experiment [5].

Regarding `N#C[C@@H]1C[C@@H]2C[C@@H]2N1C(=O)[C@@H](N)C12CC3CC(CC(O)(C3)C1)C2`, the call in experiment [1], in experiment [2], in experiment [3], in experiment [4], in experiment [6] and in experiment [5] was inactive.

On to `CCCCCCCCCCCCCCCC(=O)OC[C@@H](NC(=O)C(Cl)Cl)[C@H](O)c1ccc([N+](=O)[O-])cc1`, for which the outcome in experiment [1], in experiment [2], in experiment [3] and in experiment [6] was inactive.

Turning to `CCC(=O)OCC(=O)[C@@]1(OC(=O)CC)[C@@H](C)C[C@H]2[C@@H]3CCC4=CC(=O)C=C[C@]4(C)[C@@]3(F)[C@@H](O)C[C@@]21C`, the outcome in experiment [1], in experiment [2], in experiment [3], in experiment [4] and in experiment [5] was inactive.

Consider `COC(=O)[C@H]1[C@H]2C[C@@H]3c4[nH]c5cc(OC)ccc5c4CCN3C[C@H]2C[C@H](OC)[C@@H]1OC`, for which the molecule was called inactive in experiment [1], in experiment [2], in experiment [3] and in experiment [4].

Broadly, the AC50 is the concentration giving half of the maximal activity seen.

The values are drawn from PubChem BioAssay (EPA / NIEHS).
